In PubChem BioAssay AID485344 (National Center for Advancing Translational Sciences (NCATS), 2010) one finds inhibition data, which are given here for 88 compounds.

Each structure is given as a SMILES string. Hit rate of the full screen: of about 340,000 compounds, about 6,900 (2%) were called active. Cut-off read from the data, not from the text of the source: active = inhibition above about 30%; inactive = below that, where a call was filed. Many of the other results were omitted from the sample, so actives are more common in it than they were.

Chain of D(2) dopamine receptor (Homo sapiens) (P14416 whole entry, looked up): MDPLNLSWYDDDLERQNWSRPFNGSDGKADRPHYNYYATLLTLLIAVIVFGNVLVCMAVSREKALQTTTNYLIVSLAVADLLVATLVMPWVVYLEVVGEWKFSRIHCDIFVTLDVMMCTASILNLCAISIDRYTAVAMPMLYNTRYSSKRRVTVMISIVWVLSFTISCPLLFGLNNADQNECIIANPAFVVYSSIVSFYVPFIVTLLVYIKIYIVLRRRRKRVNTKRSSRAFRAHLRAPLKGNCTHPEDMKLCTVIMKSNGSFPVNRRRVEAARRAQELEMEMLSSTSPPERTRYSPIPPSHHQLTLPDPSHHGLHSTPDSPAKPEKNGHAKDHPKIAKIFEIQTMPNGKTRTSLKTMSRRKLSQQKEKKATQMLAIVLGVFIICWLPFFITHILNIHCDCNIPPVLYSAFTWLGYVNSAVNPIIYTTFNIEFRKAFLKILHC

The target in this test is D(2) dopamine receptor (Homo sapiens) (UniProt P14416). Description: HTS Assay for Allosteric Antagonists of the Human D2 Dopamine Receptor: Primary Screen for Antagonists. Note: 0% is about no effect. To be noted: HEK293 TREx D2 cells, calcium flux, dopamine EC80; at 10 µM; hits give high values. The gist of the method:
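Overnight-induced (tetracycline, 30 C) HEK293 T-REx cells carrying force-coupled D2 receive a no-wash calcium dye, then compound, then EC80 dopamine at 180 s; signals are read kinetically throughout.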
Take `Cc1cc(NC(=O)Nc2ccccc2)n(-c2ccccc2)n1`: the inhibition is 31.4% (active).

As for `CCOC(=O)N1CCN(Cc2nc3cc(NC(=O)CC)ccc3n2CC)CC1`, the inhibition was 3.26% (inactive). Regarding `Cc1ccc2[nH]c3c(c2c1)CN(C(=O)CN1CCN(c2ccccc2)CC1)CC3`, the inhibition was 4.69% (inactive). As for `CC(C)(C)OC(=O)N[C@H](C(=O)OC(C)(C)C)c1ccc(Br)cc1`, the inhibition is -2.43% (inactive). Next, `CCOc1ccc(C(=O)CCC(=O)NC2=NCCS2)cc1`: -11.7% (inactive); `Cn1c(=O)c(=O)n(C)c2cc(S(=O)(=O)NCCN3CCN(c4ccccc4F)CC3)ccc21`: 42.8% (active); `COCCn1cnnc1SCC(=O)Nc1cccc(S(=O)(=O)N2CCCCC2)c1`: 3.75% (inactive). `COc1ccc(OC)c(CNC(=O)Cn2nc(C)c3c(C)n(-c4ccc(C)cc4)nc3c2=O)c1`: the inhibition was 30% (active). As to `O=C(Nc1ccccc1N1CCOCC1)c1ccncc1`, the inhibition is -22.1% (inactive). As to `COc1ccc(C2=NN(C(=O)CSc3nnnn3C)C(c3ccco3)C2)cc1` (stereo not drawn), the inhibition is -18.6% (inactive).

For `Cc1ccc(S(=O)(=O)N2CCOCC2)cc1C(=O)Nc1ccccc1N1CCCC1`, the inhibition is 3.22% (inactive). As for `CCCCn1c(N)c(N(CCC(C)C)C(=O)c2ccc(COc3ccccc3)o2)c(=O)[nH]c1=O`, the inhibition was -9.11% (inactive). Consider `CC(CCc1ccccc1)NC(=O)c1ccc(Br)o1` (stereo not drawn), for which the inhibition is -19.1% (inactive). Next, `COc1cc(OC)cc(C(=O)NNC(=O)CCOc2ccccc2OC)c1`: 23.6% (inactive); `CCOC(=O)c1ccc(NC(=O)C2CC(=O)Nc3nc4ccccc4n32)cc1` (stereo not drawn): -12.3% (inactive); `COc1ccccc1N1CCN(CCCCOc2ccc(F)cc2)CC1`: 1.05% (inactive). In the case of `Cc1cc(OCCN2CCCC2)cc(C(C)C)c1`, the inhibition was 46.1% (active). With `CC(=O)Nc1ccc(/C=N/NC(=O)c2cccs2)cc1`, the inhibition was -20.3% (inactive). Regarding `COCCNc1nnc(SCC(=O)NNC(=O)c2ccco2)s1`, the inhibition was -27.3% (inactive). `COc1ccc(NC(=O)CC2SC(N3CCCCC3)=NC2=O)cc1OC` (stereo not drawn): the inhibition is 40.6% (active). Then `COc1ccc(CN2CCN(Cc3ccc(OC)c(OC)c3OC)CC2)cc1`, with -16% (inactive). On to `O=C(CN1C(=O)NC2(CCCCC2)C1=O)N1CCN(C(=O)c2cccs2)CC1`, for which the inhibition was -4.48% (inactive). For the compound `CC1CN(c2nc(Nc3ccccc3)nc(N)c2[N+](=O)[O-])CC(C)O1` (stereo not drawn), the inhibition was 13.4% (inactive). In the case of `COC(=O)c1ccc(NC(=O)C(C)N2C(=O)c3ccccc3C2=O)cc1` (stereo not drawn), the inhibition is 4.17% (inactive). Next, `O=C(OCc1nnc(-c2ccccc2)o1)c1cc(=O)[nH]c2ccccc12`: 6.34% (inactive); `COc1ccc(CCNCc2c(-c3ccccc3)n(C)c3ccccc23)cc1`: 45.6% (active).

`O=C(NCCCN1CCOCC1)c1ccc(N2CCCC2)c([N+](=O)[O-])c1`: the inhibition was -5.74% (inactive).

For `Cn1c(=O)[nH]c(=O)c2c1nc(CN1CCN(c3ccccc3F)CC1)n2CCc1ccccc1`, the inhibition is 46.1% (active).

For `O=C(NC1CCN(Cc2ccccc2)CC1)c1ccccc1F`, the inhibition was 21.8% (inactive).

Consider `OC(COCC1COc2ccccc2O1)CN1CCN(c2ccc(F)cc2)CC1` (stereo not drawn), for which the inhibition is 2.02% (inactive).

On to `CC1CC(C)CN(CCOc2cccc3ccccc23)C1` (stereo not drawn), for which the inhibition was 55.1% (active).

For `COc1cccc(NC(=O)CN(C)CC(=O)c2c(N)n(Cc3ccccc3)c(=O)n(C)c2=O)c1`, the inhibition is -15.4% (inactive). As to `CC1CN(CC(=O)NC(C)c2ccccc2)CC(C)O1` (stereo not drawn), the inhibition is 5.75% (inactive). Take `O=C(COc1ccc([N+](=O)[O-])cc1)Nc1ccc(N2CCCC2)cc1`: the inhibition is -10.9% (inactive). For the compound `O=C(O)c1ccccc1N=N/C(=N/Nc1cc(S(=O)(=O)O)ccc1O)c1ccccc1`, the inhibition is 28.3% (inactive). In the case of `COc1ccc(CN2CC(C(=O)NCCc3ccc(Cl)cc3)CC2=O)cc1` (stereo not drawn), the inhibition was 4.69% (inactive). For the compound `Cc1ccc(S(=O)(=O)N2CCN(C(=O)COC(=O)c3c(C)cc(C)cc3C)CC2)c(C)c1`, the inhibition is -0.571% (inactive). With `O=C(C1CC(=O)N(C2CCCC2)C1)N1CCN(c2cccc(C(F)(F)F)c2)CC1` (stereo not drawn), the inhibition is 11.8% (inactive). `O=C(NC1CCCC1)c1cc(-c2ccccc2)on1`: the inhibition is 37.6% (active). Regarding `COc1ccc(S(=O)(=O)N2CCOCC2)cc1NC(=O)CC1CC2CCC1C2` (stereo not drawn), the inhibition is -10.8% (inactive).

`CCCCC/C=C/C1=CC(=O)C[C@H](c2ccc(Cl)cc2)C1`: the inhibition is 3.21% (inactive). Next, `CN(CC(=O)Nc1ccc(F)cc1)CC(=O)Nc1ccc(Cl)c(S(=O)(=O)N2CCOCC2)c1`: -2.29% (inactive).

Turning to `CN(C)C1=NC[C@H](Cc2ccccc2)N1CCc1ccc(F)cc1`, the inhibition was -4.3% (inactive). Take `C=CCSc1ccc(S(=O)(=O)N2CCN(C)CC2)cn1`: the inhibition is 6.94% (inactive).

Take `O=C(c1ccc(Cl)cc1)c1ccc(OCC(O)CN2CCCCC2)cc1` (stereo not drawn): the inhibition was 11.7% (inactive). Then `O=C(Nc1cccc(-c2nnc(-c3ccccc3)o2)c1)C1CCCO1` (stereo not drawn), with 63% (active); and `Cc1nc2ccccc2c(=O)n1NC(=O)c1ccccc1`, with -7.6% (inactive). For the compound `O=C(Nc1ccccc1)N1CCN(Cc2ccccc2)CC1`, the inhibition was 13.1% (inactive).

Consider `COc1ccc(NC(=S)N2CCC(NC(=O)c3cccc(F)c3)CC2)cc1`, for which the inhibition is -6.43% (inactive). Then `Cn1nnnc1SCC(=O)Nc1nc2ccccc2s1`, with 5.01% (inactive). On to `CC(=O)c1ccc(S(=O)(=O)NCCC(=O)N2CCN(c3ccccn3)CC2)cc1`, for which the inhibition was -35% (inactive).

As for `CN(C)S(=O)(=O)c1ccc(Cl)c(NC(=O)COC(=O)CC(NC(N)=O)c2ccc(Cl)cc2)c1` (stereo not drawn), the inhibition was 8.54% (inactive).

For `c1ccc(-c2cnc(CN3CCN(c4ccccc4)CC3)o2)cc1`, the inhibition is 77.7% (active).

Take `CC(=O)NC12CC3CC(C1)CC(C(=O)N1CCN(C(=O)c4ccco4)CC1)(C3)C2`: the inhibition was -36.2% (inactive). Regarding `Cc1ccc(NC(=O)C(C)OC(=O)Cc2c[nH]c3ccccc23)cc1S(=O)(=O)N1CCOCC1` (stereo not drawn), the inhibition is -4.91% (inactive). As for `CCCc1nnc(NC(=O)c2cc(OC)cc(OC)c2)s1`, the inhibition was -9.73% (inactive).

As for `O=C(NC1CCCCC1)N1CCc2[nH]c3ccccc3c2C1`, the inhibition was -14.3% (inactive). For the compound `COC(=O)C1=CO[C@@H](O[C@@H]2O[C@H](CO)[C@@H](O)[C@H](O)[C@H]2O)C2C1C[C@H](O)[C@@H]2C` (stereo partly drawn), the inhibition is -6.47% (inactive). For `CC(C)N(C(=O)Cn1cc(SCC(=O)N2CCCC2)c2ccccc21)C(C)C`, the inhibition is 13.5% (inactive).

Regarding `CC(C)(C)C(=O)CSc1ccc(S(=O)(=O)N2CCCC2)cn1`, the inhibition is 5.12% (inactive).

Regarding `O=C(COc1ccc2c(c1)CCC2)N1CCN(c2ccc(F)cc2)CC1`, the inhibition is 3.48% (inactive).

On to `CC(C)(C)NC(=O)C(c1ccc(Cl)cc1)N(CCO)C(=O)c1snc(C(N)=O)c1N` (stereo not drawn), for which the inhibition is -7.69% (inactive). In the case of `COc1ccc(N(CC(=O)N/N=C/c2cccc3c2OCCO3)S(=O)(=O)c2ccc(NC(C)=O)cc2)cc1`, the inhibition was 44.5% (active). With `CC1CN(C2CCCCC2)c2nc3c(c(=O)n(C)c(=O)n3C)n2C1` (stereo not drawn), the inhibition is 38.7% (active). Then `O=C(c1ccccc1)c1ccc2nc(N3CCCCC3)c3nncn3c2c1`, with -2.11% (inactive); and `COCc1c(C(=O)OCC(=O)Nc2ccc(OC(F)F)cc2)oc2ccccc12`, with -10.8% (inactive). On to `O=C(NCC1CCCO1)c1cc2c(s1)CCCC2` (stereo not drawn), for which the inhibition is 24.5% (inactive). Turning to `Cc1ccc(C(=O)CN2C(=O)NC3(CCOc4ccccc43)C2=O)s1` (stereo not drawn), the inhibition is -0.39% (inactive). With `O=C(Nc1ccccn1)C1CCN(S(=O)(=O)c2ccccc2)CC1`, the inhibition was 5.14% (inactive). Next, `CCN1CCN(C(=O)N[C@@H](C(=O)N[C@@H]2C(=O)N3C(C(=O)O)=C(CSc4nnnn4C)CS[C@H]23)c2ccc(O)cc2)C(=O)C1=O`: -6.07% (inactive); `Cc1cc(C)n2nc(C(=O)Nc3cccc(S(=O)(=O)N4CCOCC4)c3)nc2n1`: 7.16% (inactive). Then `CCOC(=O)N1CCN(Cc2nc3cc(NC(C)=O)ccc3n2C)CC1`, with 31.3% (active); and `Cc1nn(CCOc2ccccc2)c(=O)n1-c1ccccc1F`, with 4.74% (inactive); and `N#CCCN(C(=O)COC(=O)C1CCN(c2ccc(C(F)(F)F)cn2)CC1)c1ccc(F)cc1`, with 5.59% (inactive). With `OCCC1CN(Cc2cccc(OC3CCCC3)c2)CCN1Cc1ccsc1` (stereo not drawn), the inhibition is 65.5% (active).

For `Cc1ccccc1C(OCCN(C)C)C1CCCCC1` (stereo not drawn), the inhibition was 86.8% (active).

As for `Cc1ccc(Cl)cc1NC(=O)COC(=O)C1CCCCC1`, the inhibition was -6.03% (inactive). For `Cc1c(C(=O)Nc2cccc(-c3nnc4n3CCCCC4)c2)oc2ccccc12`, the inhibition is 60% (active). Regarding `CCOC(=O)C1=C(C)NC2=C(C(=O)CC(C)(C)C2)C1c1ccsc1` (stereo not drawn), the inhibition is -9.11% (inactive).

`O=C(Nc1ccc(S(=O)(=O)N2CCOCC2)cc1)c1ccc2ncsc2c1`: the inhibition was 16.7% (inactive). As for `O=C(COC(=O)c1ccccc1SCC(=O)N1CCCC1)Nc1ccccc1OC(F)F`, the inhibition is -3.18% (inactive). Then `O=[N+]([O-])c1ccccc1/C=C/CN1CCCC(CO)C1` (stereo not drawn), with 35.4% (active); and `O=C(CN1CCN(C(=O)c2ccco2)CC1)Nc1ccc(Cl)c(C(F)(F)F)c1`, with 0.954% (inactive); and `CCN1CCCC1CNC(=O)c1cc2c(=O)n(C)c3ccccc3c2n1C` (stereo not drawn), with -1.94% (inactive). Next, `CC(C)CCN1CCC(C)(NC(=O)c2ccccc2)C1=O` (stereo not drawn): 3.51% (inactive); `CN1CCN(S(=O)(=O)c2ccc(N3CCN(c4ccccc4O)CC3)c([N+](=O)[O-])c2)CC1`: 6.91% (inactive); `CC(CCc1ccccc1)NCC(O)c1cccc([N+](=O)[O-])c1` (stereo not drawn): 58.8% (active). Consider `CCOc1cccc2cc(C(=O)OCC(=O)Nc3c(C)cccc3CC)c(=O)oc12`, for which the inhibition is 17.6% (inactive).
